In ChEMBL document CHEMBL3988442, “University of Dundee, Small-Polar-MMV Screening Library” (2021):
For some of these results: Results with a measured potency or affinity are listed apart.

Key:
Parameters in all cases: scale not given: direction of the effect not stated beside the values
[1] = molecular target: Protein translocase subunit SecA (Escherichia coli (strain K12)) (UniProt P10408); assay: Assay to Identify E. coli SecA ATPase Inhibitors; assay type: functional; conditions: 30 µM
[2] = molecular target: T1, Ubiquitin-activating enzyme e1, putative (Leishmania donovani (strain BPK282A1)) (UniProt E9BSI1); assay: Leishmania donovani Ubiquitin Activating Enzyme (LdE1); assay type: functional; conditions: 30 µM
T1 sequence (whole entry): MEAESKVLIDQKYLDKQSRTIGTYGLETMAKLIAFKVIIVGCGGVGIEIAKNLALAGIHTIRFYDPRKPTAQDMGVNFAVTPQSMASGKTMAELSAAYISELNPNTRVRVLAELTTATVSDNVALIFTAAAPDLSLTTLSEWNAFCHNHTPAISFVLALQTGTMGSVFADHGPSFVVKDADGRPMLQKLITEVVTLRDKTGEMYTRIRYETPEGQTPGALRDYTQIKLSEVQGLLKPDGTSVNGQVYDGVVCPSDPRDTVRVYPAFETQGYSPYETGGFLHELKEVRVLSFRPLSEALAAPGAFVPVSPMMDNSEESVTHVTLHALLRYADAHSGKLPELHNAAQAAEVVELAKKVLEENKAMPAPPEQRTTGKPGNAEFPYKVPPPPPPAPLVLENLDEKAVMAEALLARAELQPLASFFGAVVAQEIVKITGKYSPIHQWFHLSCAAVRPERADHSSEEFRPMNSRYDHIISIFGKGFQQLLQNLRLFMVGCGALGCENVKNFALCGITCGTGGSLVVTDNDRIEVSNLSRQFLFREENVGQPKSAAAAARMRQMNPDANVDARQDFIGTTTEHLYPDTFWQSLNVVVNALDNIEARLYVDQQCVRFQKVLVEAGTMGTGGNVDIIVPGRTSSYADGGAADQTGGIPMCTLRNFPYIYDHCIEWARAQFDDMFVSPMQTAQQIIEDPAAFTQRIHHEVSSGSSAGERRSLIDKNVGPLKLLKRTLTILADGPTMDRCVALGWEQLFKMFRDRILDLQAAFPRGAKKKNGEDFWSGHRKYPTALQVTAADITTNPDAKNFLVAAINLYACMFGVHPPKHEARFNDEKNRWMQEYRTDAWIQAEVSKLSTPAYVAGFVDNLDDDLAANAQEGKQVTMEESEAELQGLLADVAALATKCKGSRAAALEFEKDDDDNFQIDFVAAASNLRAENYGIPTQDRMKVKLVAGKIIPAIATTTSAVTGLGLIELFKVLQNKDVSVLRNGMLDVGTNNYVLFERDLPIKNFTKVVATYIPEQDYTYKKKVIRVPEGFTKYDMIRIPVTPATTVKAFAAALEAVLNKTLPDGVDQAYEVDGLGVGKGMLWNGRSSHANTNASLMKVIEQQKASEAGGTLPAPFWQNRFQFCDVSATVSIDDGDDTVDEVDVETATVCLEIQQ

[3] = molecular target: T2, Aspartate--tRNA(Asp/Asn) ligase (Mycobacterium tuberculosis (strain ATCC 25618 / H37Rv)) (UniProt P9WFW3); assay: Assay for Asp RNA synthetase-1 from Mycobacterium tuberculosis; assay type: functional; conditions: 30 µM; also: in the data most compounds retested in dose-response had high values
T2 sequence (whole entry): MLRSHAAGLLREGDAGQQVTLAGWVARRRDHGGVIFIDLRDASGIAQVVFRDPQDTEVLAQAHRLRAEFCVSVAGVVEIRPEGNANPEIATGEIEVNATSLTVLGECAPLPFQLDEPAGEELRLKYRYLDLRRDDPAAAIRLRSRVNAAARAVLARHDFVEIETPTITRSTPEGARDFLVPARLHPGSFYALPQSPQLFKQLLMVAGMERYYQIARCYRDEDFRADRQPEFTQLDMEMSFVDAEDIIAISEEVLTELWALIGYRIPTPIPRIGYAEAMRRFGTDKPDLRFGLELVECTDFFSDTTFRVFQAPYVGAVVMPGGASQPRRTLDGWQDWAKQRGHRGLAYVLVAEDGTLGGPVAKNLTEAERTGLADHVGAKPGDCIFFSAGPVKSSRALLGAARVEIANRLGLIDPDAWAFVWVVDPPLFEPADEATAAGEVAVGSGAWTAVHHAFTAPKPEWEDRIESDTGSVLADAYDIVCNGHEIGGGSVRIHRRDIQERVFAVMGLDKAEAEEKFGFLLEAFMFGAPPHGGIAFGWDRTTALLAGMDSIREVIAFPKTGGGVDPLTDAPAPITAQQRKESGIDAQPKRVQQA

[4] = molecular target: AMP-activated protein kinase, AMPK (Homo sapiens) (UniProt P54646+O43741+P54619+Q9UGJ0+Q9Y478+Q13131+Q9UGI9); assay: AMP-dependent Kinase enzyme assay. An in vitro enzyme assay that detects ADP turnover that is directly proportional to AMPK activity. This uses naive AMPK that is activated during the assay with MK-8722; assay type: functional; conditions: 30 µM
[5] = molecular target: Sialic acid-binding Ig-like lectin 9 (Homo sapiens) (UniProt Q9Y336); assay: Hs-Siglec9 ALPHAscreen SOP 20170721; conditions: 10 µM
Trypanosoma cruzi = assay: Trypanosoma cruzi phosphomannomutase and mannose-1-phosphate guanylyltransferase assay; assay type: functional; conditions: 10 µM
[6] = molecular target: T3, Arginase-2, mitochondrial (Homo sapiens) (UniProt P78540); assay: in vitro enzyme assay to detect the production of urea directly proportional to the activity of Arginase II; assay type: functional; conditions: 33.3 µM; also: in the data most compounds retested in dose-response had high values
T3 sequence (whole entry): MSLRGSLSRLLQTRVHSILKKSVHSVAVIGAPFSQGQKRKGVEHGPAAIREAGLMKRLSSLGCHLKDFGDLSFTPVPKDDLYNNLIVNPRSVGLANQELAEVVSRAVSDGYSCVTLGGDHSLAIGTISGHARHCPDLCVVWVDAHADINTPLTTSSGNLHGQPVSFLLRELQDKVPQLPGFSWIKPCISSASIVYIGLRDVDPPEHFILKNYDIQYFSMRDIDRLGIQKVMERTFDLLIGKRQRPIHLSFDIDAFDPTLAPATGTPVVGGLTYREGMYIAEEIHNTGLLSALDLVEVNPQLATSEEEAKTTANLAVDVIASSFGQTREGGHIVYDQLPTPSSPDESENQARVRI

[7] = molecular target: T4, Proteasome subunit beta (Trypanosoma cruzi) (UniProt O96673); assay: Trypanosoma cruzi proteasome chymotrypsin-like activity (TcProtChymo) assay.; also: in the data most compounds retested in dose-response had high values; assay type: functional; conditions: 9.37 µM
T4 sequence (whole entry): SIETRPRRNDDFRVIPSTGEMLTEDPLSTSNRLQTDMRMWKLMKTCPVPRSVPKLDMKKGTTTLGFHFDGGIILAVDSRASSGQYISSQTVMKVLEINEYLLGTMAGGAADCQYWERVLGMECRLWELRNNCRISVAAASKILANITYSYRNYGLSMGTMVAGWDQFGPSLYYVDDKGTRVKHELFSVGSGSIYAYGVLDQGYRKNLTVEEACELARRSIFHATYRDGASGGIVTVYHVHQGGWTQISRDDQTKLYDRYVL

Homo sapiens = organism: Homo sapiens; assay: To identify inhibition of the IFN signalling (Jak-Stat) pathway via expression of an eGFP reporter gene under the control of an IFN-stimulated response element (ISRE) containing MxA promoter.; assay type: functional; conditions: 30 µM
[8] = molecular target: Shiga toxin 2 (Escherichia coli O157:H7) (UniProt P09385+P09386); assay: E. coli 0.157:H7 Shiga Toxin SOP - stx2 screening assay; assay type: functional; conditions: 30 µM
[9] = molecular target: T5, Tyrosyl-tRNA synthetase, putative (Trypanosoma cruzi (strain CL Brener)) (UniProt Q4DSP6); assay: Trypanosoma cruzi tyrosyl tRNA synthetase (TcYRS) _High Tyrosine SOP; assay type: functional; conditions: 30 µM; also: in the data most compounds retested in dose-response had high values
T5 sequence (whole entry): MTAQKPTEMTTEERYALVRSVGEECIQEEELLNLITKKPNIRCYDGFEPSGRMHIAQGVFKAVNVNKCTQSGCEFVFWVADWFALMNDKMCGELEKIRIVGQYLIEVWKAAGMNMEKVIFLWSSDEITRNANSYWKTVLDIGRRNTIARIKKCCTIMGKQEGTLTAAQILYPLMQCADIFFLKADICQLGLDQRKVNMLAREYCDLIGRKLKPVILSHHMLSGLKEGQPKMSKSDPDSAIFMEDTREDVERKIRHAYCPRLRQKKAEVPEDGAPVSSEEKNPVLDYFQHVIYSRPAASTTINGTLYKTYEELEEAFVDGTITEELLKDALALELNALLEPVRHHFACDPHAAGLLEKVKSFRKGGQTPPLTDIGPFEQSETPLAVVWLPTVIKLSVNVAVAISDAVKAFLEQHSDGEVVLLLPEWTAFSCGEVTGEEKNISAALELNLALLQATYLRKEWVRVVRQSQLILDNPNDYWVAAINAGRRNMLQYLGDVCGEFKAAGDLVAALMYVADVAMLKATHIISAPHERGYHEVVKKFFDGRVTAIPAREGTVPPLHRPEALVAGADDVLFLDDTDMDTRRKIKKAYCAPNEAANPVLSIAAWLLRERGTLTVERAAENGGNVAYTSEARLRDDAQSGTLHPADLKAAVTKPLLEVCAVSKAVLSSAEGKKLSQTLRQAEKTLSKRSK

[10] = molecular target: T5, Tyrosyl-tRNA synthetase, putative (Trypanosoma cruzi (strain CL Brener)); assay: Trypanosoma cruzi tyrosyl tRNA synthetase (TcYRS) SOP; assay type: functional; conditions: 30 µM
[11] = molecular target: Chromo domain-containing protein 1 (Saccharomyces cerevisiae (strain ATCC 204508 / S288c) (Baker's yeast)) (UniProt P32657); assay: ScCHD-1 Enzyme Inhibition Assay; assay type: functional; conditions: 30 µM; also: in the data most compounds retested in dose-response had high values
Chain of Chromo domain-containing protein 1 (Saccharomyces cerevisiae (strain ATCC 204508 / S288c) (Baker's yeast)) (P32657 whole entry, the tested form may be a part): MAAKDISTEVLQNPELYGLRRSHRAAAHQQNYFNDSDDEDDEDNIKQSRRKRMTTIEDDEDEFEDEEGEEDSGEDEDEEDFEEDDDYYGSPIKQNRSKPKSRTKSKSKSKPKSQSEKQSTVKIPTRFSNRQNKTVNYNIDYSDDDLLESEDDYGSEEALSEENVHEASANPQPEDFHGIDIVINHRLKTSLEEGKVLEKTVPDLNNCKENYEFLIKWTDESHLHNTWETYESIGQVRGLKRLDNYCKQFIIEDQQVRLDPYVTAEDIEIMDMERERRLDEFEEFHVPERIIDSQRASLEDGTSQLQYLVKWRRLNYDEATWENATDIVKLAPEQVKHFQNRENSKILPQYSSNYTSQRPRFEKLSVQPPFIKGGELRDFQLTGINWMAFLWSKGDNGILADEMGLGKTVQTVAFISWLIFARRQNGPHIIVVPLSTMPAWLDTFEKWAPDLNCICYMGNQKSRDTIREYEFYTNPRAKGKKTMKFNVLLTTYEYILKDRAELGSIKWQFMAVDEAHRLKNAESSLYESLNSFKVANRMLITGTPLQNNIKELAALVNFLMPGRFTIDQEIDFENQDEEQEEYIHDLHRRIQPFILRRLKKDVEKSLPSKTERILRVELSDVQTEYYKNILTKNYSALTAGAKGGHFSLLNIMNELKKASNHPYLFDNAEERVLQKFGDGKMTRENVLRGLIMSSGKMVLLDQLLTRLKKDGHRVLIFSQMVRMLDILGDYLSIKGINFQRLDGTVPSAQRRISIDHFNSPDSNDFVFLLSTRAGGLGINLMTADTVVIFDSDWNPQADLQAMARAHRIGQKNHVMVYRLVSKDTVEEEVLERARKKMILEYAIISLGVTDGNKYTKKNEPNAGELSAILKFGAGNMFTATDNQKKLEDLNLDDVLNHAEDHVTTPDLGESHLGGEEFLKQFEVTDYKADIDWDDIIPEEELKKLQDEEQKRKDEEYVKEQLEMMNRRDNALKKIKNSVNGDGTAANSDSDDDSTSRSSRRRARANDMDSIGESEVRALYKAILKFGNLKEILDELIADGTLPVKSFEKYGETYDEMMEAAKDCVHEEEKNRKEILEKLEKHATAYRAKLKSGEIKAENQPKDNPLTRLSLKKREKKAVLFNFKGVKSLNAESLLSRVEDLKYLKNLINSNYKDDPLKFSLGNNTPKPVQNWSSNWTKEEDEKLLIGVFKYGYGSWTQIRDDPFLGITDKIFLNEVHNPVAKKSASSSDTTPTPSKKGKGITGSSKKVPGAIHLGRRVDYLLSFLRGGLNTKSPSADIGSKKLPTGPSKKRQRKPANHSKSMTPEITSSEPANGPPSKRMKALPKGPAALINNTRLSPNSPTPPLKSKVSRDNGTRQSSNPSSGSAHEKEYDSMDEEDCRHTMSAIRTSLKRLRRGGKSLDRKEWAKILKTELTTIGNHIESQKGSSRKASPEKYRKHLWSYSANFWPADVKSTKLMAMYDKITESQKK

Chain of Protein translocase subunit SecA (Escherichia coli (strain K12)) (P10408 whole entry): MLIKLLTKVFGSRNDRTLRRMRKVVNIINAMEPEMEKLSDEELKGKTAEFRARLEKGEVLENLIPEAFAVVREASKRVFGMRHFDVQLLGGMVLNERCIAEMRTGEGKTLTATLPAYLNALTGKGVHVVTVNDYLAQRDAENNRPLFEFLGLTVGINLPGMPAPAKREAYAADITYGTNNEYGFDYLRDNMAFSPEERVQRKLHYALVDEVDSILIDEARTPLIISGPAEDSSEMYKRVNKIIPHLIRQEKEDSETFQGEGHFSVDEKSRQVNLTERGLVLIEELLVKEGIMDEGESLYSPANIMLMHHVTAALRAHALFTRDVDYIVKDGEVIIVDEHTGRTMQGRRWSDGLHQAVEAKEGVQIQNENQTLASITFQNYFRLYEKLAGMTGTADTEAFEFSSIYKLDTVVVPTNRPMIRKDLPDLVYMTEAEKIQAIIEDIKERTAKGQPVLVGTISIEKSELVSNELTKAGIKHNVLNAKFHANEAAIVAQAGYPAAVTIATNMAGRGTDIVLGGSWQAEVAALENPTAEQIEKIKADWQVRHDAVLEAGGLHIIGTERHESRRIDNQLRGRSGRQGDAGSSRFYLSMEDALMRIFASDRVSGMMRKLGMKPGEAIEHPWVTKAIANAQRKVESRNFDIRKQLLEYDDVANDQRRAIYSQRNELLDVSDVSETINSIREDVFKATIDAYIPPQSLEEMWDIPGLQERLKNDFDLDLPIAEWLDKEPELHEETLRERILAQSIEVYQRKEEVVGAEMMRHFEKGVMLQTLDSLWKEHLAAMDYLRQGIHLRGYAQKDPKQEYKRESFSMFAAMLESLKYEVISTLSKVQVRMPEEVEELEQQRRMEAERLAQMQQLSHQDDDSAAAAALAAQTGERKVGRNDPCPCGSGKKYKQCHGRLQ
Chain of Sialic acid-binding Ig-like lectin 9 (Homo sapiens) (Q9Y336 whole entry): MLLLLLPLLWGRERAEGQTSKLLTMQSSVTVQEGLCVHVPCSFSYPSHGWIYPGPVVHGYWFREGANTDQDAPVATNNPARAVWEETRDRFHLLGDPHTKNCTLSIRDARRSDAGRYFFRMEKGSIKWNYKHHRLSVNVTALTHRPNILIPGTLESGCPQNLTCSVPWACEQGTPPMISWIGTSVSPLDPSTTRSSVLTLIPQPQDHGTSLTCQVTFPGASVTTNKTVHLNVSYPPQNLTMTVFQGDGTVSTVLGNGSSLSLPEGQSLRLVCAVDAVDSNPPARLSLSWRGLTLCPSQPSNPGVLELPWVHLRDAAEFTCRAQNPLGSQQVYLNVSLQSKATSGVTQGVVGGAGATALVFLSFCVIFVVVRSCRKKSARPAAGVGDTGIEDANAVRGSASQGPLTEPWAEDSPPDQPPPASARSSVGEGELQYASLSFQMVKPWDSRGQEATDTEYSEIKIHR

SMILES | Percent Effect [1] [%] | Percent Effect [2] [%] | Percent Effect [3] [%] | Percent Effect [4] [%] | Percent Effect [5] [%] | Percent Effect (Trypanosoma cruzi) [%] | Percent Effect [6] [%] | Percent Effect [7] [%] | Percent Effect (Homo sapiens) [%] | Percent Effect [8] [%] | Percent Effect [9] [%] | Percent Effect [10] [%] | Percent Effect [11] [%]
Cc1nc(C)c(CC(=O)N2C[C@@H]3CC[C@H](C2)N(CC2CCC2)C3)c(=O)[nH]1 | -2.23 | 18.9 | -2.78 | -35.4 | 21.6 | 4.2 | 16.1 | 16.2 | -15.8 | 5.33 | 4.3 | 18.5 | -11.7
CN1CCCC(Cc2cncc(Br)c2)CC1 (stereo not given) | -3.64 | 1.35 | -6.03 | 13.7 | -1.84 | 5.73 | 0.232 | 9.05 | -10.1 | -7.14 | 20.4 | 22.1 | -20.8
Cc1cc(N2CCN3CCCCC3C2)n2nc(C)c(C)c2n1 (stereo not given) | -1.84 | 6.94 | -12.4 | -4.39 | -5.54 | -2.43 | -0.442 | 14.7 | -15.5 | 4.77 | 4.21 | 10.3 | -3.52
Cc1nnc(N2CCCC3(CN(Cc4ccncc4)CCO3)C2)o1 (stereo not given) | 3.96 | 5.48 | -2.96 | 0.217 | 8.21 | -4.76 | -2 | 20.3 | 6.92 | -16.9 | 4.17 | 16.1 | 0.771
c1cncc(N2CCOCC3(CCCN(Cc4cccs4)C3)C2)c1 (stereo not given) | -5.18 | 13.5 | 2.95 | 5.95 | -1.9 | -0.293 | 2.23 | 10.3 | 4.59 | 14.1 | 8.65 | 15.4 | -1.37
Cn1c(=O)n(C)c2cc(C3SCC(=O)Nc4ccsc43)ccc21 (stereo not given) | -5.92 | 6.67 | -5.4 | -13.6 | -2.48 | 7.27 | -11.8 | 12.9 | 37.1 | -33.2 | 4.23 | 12.8 | -7.83
c1ccc(OC[C@@H]2CCC[C@@]23CNCCO3)nc1 | -2.73 | 5.41 | 9.49 | 130 | -8.96 | -4.79 | -7.33 | 17.9 | 24.8 | -5.1 | 1.08 | 2.56 | -0.951
CCOCC(O)CN1CCN(C(=O)Cc2ccccc2C)CC1 (stereo not given) | 1.46 | 13.2 | -3.28 | -1.09 | 0.779 | -8.65 | 8.43 | 8.69 | 20 | 30.3 | 0.49 | 9.76 | -8.57
O=C(CN1CCN(C(=O)Cc2ccc3c(c2)OCCO3)CC1)NC1CC1 | -0.996 | 18.2 | 3.1 | 0.741 | 0.674 | 2.06 | -2.13 | 11.8 | -0.0292 | -19.4 | 6.8 | 12.2 | -6.48
CCN1C[C@H]2C[C@H](C(=O)NCc3cccnc3)[C@@H](C1)O2 | -1.53 | 0 | 4.45 | -69.3 | 5.53 | 1.07 | 2.23 | 11.1 | -10.6 | 2.21 | 3.24 | 10.3 | 2
